Assay [1] is described as follows: cAMP Responsive Elements (CRE) small molecule antagonists, cell-based qHTS assay: qHTS cell viability counter screen (AID 2060913). Note: nearly all actives have a fitted effect of over 40% in size. In outline: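 Steps: cells plated and held 18 hrs at 37 C/5% CO2; compounds and NKH477 (0.25 uM final) added; 3 hrs incubation; reporter substrate read; CellTiter-Glo added to measure cytotoxicity by luminescence.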
Background: Quantitative high-throughput screening tests each substance at several concentrations.

Assay [2] in a line: cAMP Responsive Elements (CRE) small molecule agonists, cell-based qHTS assay: qHTS cell viability counter screen (AID 2060914).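 Note: viability read after 3 h of compound exposure; nearly all actives have a fitted effect of over 50% in size.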 A digest of the protocol:
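Cells are seeded and incubated 18 h, treated with compounds in DMSO for 3 h, read for the bla reporter, then given CellTiter-Glo; luminescence is measured after 30 min at room temperature.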

Inconclusive results are not listed. Where a call stands in place of a potency, no number is given. Calls of active or inactive are those of the source. Calls come from the whole dose curve; as a rule, active = well fitted cell-killing curve with a large enough effect in the repeat runs; inconclusive = weak or mixed curves, or effect the other way; inactive = flat fitted curve, though single readings scatter.

With `CCCCCCCCCCCC[N+](C)(C)CC(=O)[O-]`, the Potency entry in assay [1] and in assay [2] was “inactive” in each case.

For the compound `COc1cc(C(=O)OC(COCCC(C)C)CN2CCOCC2)cc(OC)c1OC` (stereo not given), the Potency entry in assay [1] and in assay [2] was “inactive” throughout.

Consider `C/C(=N\O)c1ccc(OCC(=O)N2CCCCC2)cc1`, for which the Potency entry in assay [1] and in assay [2] was “inactive” in each case.

For the compound `CCCCC(CC)C(=O)OCCOCCOCCOCCOC(=O)C(CC)CCCC` (stereo not given), the Potency result in assay [1] and in assay [2] was “inactive” each time.

Consider `C=C1C[C@H]2[C@@H]3C=C(C)C4=CC(=O)CC[C@]4(C)[C@H]3CC[C@]2(C)[C@@]1(OC(C)=O)C(C)=O`, for which the Potency entry in assay [1] and in assay [2] was “inactive” in each case.

Regarding `Oc1ccc2cc(SSc3ccc4cc(O)ccc4c3)ccc2c1`, the Potency result in assay [1] and in assay [2] was “inactive” each time.

In the case of `CCN1CN(CC)CN(CC)C1`, the Potency result in assay [1] and in assay [2] was “inactive” each time.

As for `O=Nc1ccc(Nc2ccccc2)cc1`, the Potency entry in assay [1] and in assay [2] was “inactive” throughout.

Regarding `C=CC(=O)OCCCCCCCC(C)C`, the Potency result in assay [1] and in assay [2] was “inactive” in each case.

In the case of `CCCCOc1ccc(N)cc1`, the Potency entry in assay [1] and in assay [2] was “inactive” in each case.

For `CN[C@@H]1[C@@H](O)[C@@H](O[C@@H]2[C@H](O)[C@H](O[C@H]3OC(CN)=CC[C@H]3N)[C@@H](N)C[C@H]2N)OCC1(C)O` (stereo not given in full), the Potency result in assay [1] and in assay [2] was “inactive” throughout.

Take `CCC(C)(C)C(=O)O`: the Potency entry in assay [1] and in assay [2] was “inactive” in each case.

As for `CC(=O)c1ccc2c(c1)CCCC2`, the Potency result in assay [1] and in assay [2] was “inactive” throughout.

Turning to `O=C1C(c2[nH]c3ccc(S(=O)(=O)O)cc3c2O)=Nc2ccc(S(=O)(=O)O)cc21`, the Potency result in assay [1] and in assay [2] was “inactive” in each case.

For `O=C(c1ccccc1)C1CCCCC1`, the Potency result in assay [1] and in assay [2] was “inactive” each time.

Regarding `CC(=O)CC(=O)Nc1ccc(C)cc1C`, the Potency entry in assay [1] and in assay [2] was “inactive” each time.

Consider `Clc1ccnc(Cl)n1`, for which the Potency result in assay [1] and in assay [2] was “inactive” throughout.

For the compound `COc1cccc(CCc2ccccc2OCC(CN(C)C)OC(=O)CCC(=O)O)c1` (stereo not given), the Potency result in assay [1] and in assay [2] was “inactive” throughout.

Turning to `CN(C)c1ccc(Cc2ccc(N(C)C)cc2)cc1`, the Potency result in assay [1] and in assay [2] was “inactive” each time.

With `COC(=O)CCCCC(=O)O`, the Potency result in assay [1] and in assay [2] was “inactive” throughout.

Turning to `Cc1cnc(NC(=O)C2=C(O)c3ccccc3S(=O)(=O)N2C)s1`, the Potency result in assay [1] and in assay [2] was “inactive” in each case.

In the case of `Cc1ccc([N+](=O)[O-])cc1N`, the Potency result in assay [1] and in assay [2] was “inactive” each time.

Consider `CC(CC(C#N)(c1ccccc1)C(C)C)N(C)C` (stereo not given), for which the Potency result in assay [1] and in assay [2] was “inactive” throughout.

For the compound `C/C=C/C=C/COC(=O)C(C)C`, the Potency entry in assay [1] and in assay [2] was “inactive” in each case.

For `COc1ccc(N)c(OC)c1`, the Potency result in assay [1] and in assay [2] was “inactive” in each case.

Regarding `Oc1c(Cl)ccc(Cl)c1Cl`, the Potency result in assay [1] and in assay [2] was “inactive” throughout.

As for `CCCCCCC1(C)CCC(=O)O1` (stereo not given), the Potency entry in assay [1] and in assay [2] was “inactive” throughout.

As to `O=C(/C=C/c1ccccc1)OCc1ccccc1`, the Potency result in assay [1] and in assay [2] was “inactive” in each case.

As for `Cc1ccc(O)c(C(C)(C)C)c1`, the Potency result in assay [1] and in assay [2] was “inactive” throughout.

Regarding `CCNS(=O)(=O)c1ccc(C)cc1`, the Potency entry in assay [1] and in assay [2] was “inactive” throughout.

Turning to `O/N=C/C=N/O`, the Potency result in assay [1] and in assay [2] was “inactive” in each case.

`CCN1C(=O)c2ccccc2C1Nc1ccc(OCCN2CCCCC2)cc1` (stereo not given): the Potency entry in assay [1] and in assay [2] was “inactive” in each case.

As for `O=C(Cl)c1c(Cl)c(Cl)c(C(=O)Cl)c(Cl)c1Cl`, the Potency entry in assay [1] and in assay [2] was “inactive” in each case.

Turning to `CC12CC3CC(C)(C1)CC(N)(C3)C2`, the Potency result in assay [1] and in assay [2] was “inactive” in each case.

As for `N/C(=N\N=C\c1ccc(Cl)cc1)N/N=C/c1ccc(Cl)cc1`, the Potency result in assay [1] and in assay [2] was “inactive” each time.

For the compound `Cc1cnccn1`, the Potency result in assay [1] and in assay [2] was “inactive” throughout.

Turning to `CN1C(C)(C)CCCC1(C)C`, the Potency result in assay [1] and in assay [2] was “inactive” in each case.

Take `CCCCCN(CCCOC)C(=O)C(CCC(=O)O)NC(=O)c1ccc(Cl)c(Cl)c1` (stereo not given): the Potency entry in assay [1] and in assay [2] was “inactive” each time.

`CC(=O)c1ccc(C)cc1`: the Potency result in assay [1] and in assay [2] was “inactive” throughout.

Regarding `S=C([S-])NCCNC(=S)[S-].[Mn+2]`, the Potency result in assay [1] and in assay [2] was “inactive” throughout.

On to `COc1ccc(CCO)cc1`, for which the Potency result in assay [1] and in assay [2] was “inactive” each time.

With `CCC(=O)OCc1ccc(OC)cc1`, the Potency result in assay [1] and in assay [2] was “inactive” throughout.

As to `C/C=C/C=C/CCCCCCCO`, the Potency result in assay [1] and in assay [2] was “inactive” in each case.

`Cc1ncc[nH]1`: the Potency entry in assay [1] and in assay [2] was “inactive” throughout.

On to `Nc1nnnn1-c1ccccc1`, for which the Potency result in assay [1] and in assay [2] was “inactive” in each case.

Turning to `O=C(OCCCCCCOC(=O)c1ccccc1)c1ccccc1`, the Potency entry in assay [1] and in assay [2] was “inactive” each time.

For the compound `CCC(C)(C)C`, the Potency result in assay [1] and in assay [2] was “inactive” throughout.

On to `COC(=O)c1ccc(NC(C)=O)cc1OC`, for which the Potency entry in assay [1] and in assay [2] was “inactive” each time.

Consider `O=S(=O)(O)C(F)(F)F`, for which the Potency result in assay [1] and in assay [2] was “inactive” each time.

On to `CCN(CC)CCSC(=O)C(c1ccccc1)c1ccccc1`, for which the Potency result in assay [1] and in assay [2] was “inactive” in each case.

As to `CCCCOC(=O)[C@@H](C)Oc1ccc(Oc2ccc(C(F)(F)F)cn2)cc1`, the Potency result in assay [1] and in assay [2] was “inactive” each time.

Turning to `COc1ccc(CCN(C)CCCC(C#N)(c2ccc(OC)c(OC)c2)C(C)C)cc1OC` (stereo not given), the Potency result in assay [1] and in assay [2] was “inactive” each time.

Turning to `CC(C)=CCCC(C)O` (stereo not given), the Potency entry in assay [1] and in assay [2] was “inactive” throughout.

With `Cc1cc(C)c(C=O)c(C)c1`, the Potency result in assay [1] and in assay [2] was “inactive” each time.

As for `CC(=O)Nc1ccc(OCCOCCOc2ccc(NC(C)=O)cc2)cc1`, the Potency entry in assay [1] and in assay [2] was “inactive” throughout.

In the case of `O=C[C@H](O)[C@@H](O)[C@H](O)[C@H](O)CO`, the Potency entry in assay [1] and in assay [2] was “inactive” each time.

For the compound `CCN(C(=O)N(CC)c1ccccc1)c1ccccc1`, the Potency result in assay [1] and in assay [2] was “inactive” in each case.

Take `Oc1cc2c(cc1O)[C@H]1c3ccc(O)c(O)c3OC[C@@]1(O)C2`: the Potency entry in assay [1] and in assay [2] was “inactive” in each case.

For `NC(=O)Nc1ccc(Cl)cc1`, the Potency entry in assay [1] and in assay [2] was “inactive” each time.

Turning to `CC1C(C)(C)C2=C(C(=O)CCC2)C1(C)C` (stereo not given), the Potency entry in assay [1] and in assay [2] was “inactive” in each case.

Source of the values: PubChem BioAssay (Tox21).
